Test results: PubChem BioAssay (EPA / NIEHS)
Activity calls are given as the source filed them. Rule for the calls: active = hit-call score of the fitted dose curve at least 0.9, where 1 is the maximum; inactive = score below 0.9.

Key:
[1] = CCTE_Shafer_MEA_dev_network_spike_duration_std: CCTE's Neural Network Formation Assay for Standard Deviation of Network Spike Duration, Shafer Lab (AID 2284052);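 note: area under curve of spike duration SD across recording days 5 to 12; hits are decreases in network spike duration SD versus DMSO vehicle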
Procedure, shortened: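 Primary rat cortical neurons on PEI-coated 16-electrode MEA wells, exposed from plating day 0 through day 12 with compound renewed at DIV 5 and 9. Network spike duration SD recorded on days 5, 7, 9, 12, collapsed as trapezoidal AUC; loss-of-signal fit versus DMSO.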

[2] = CCTE_Shafer_MEA_dev_per_network_spike_spike_number_mean: CCTE's Neural Network Formation Assay for Mean Number of Spikes in a Network Spike, Shafer Lab (AID 2284053)
Procedure, shortened: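 Primary rat cortical neurons on 48-well, 16-electrode MEA plates were exposed from plating to DIV 12, with dosing renewed on DIV 5 and 9. Spikes per network spike (0.05 s peak window) were recorded on DIV 5, 7, 9 and 12 and collapsed as trapezoidal AUC versus DMSO.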

[3] = CCTE_Shafer_MEA_dev_per_network_spike_spike_percent: CCTE's Neural Network Formation Assay for Percent of Spikes in a Network Spike, Shafer Lab (AID 2284054)
Procedure, shortened: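 Primary rat cortical neurons on 16-electrode MEA wells (PEI-coated, laminin at plating), exposed from day 0 with renewal at DIV 5 and 9; spikes within 0.05 s of network-spike peaks over total spikes, AUC across days 5, 7, 9, 12.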

[4] = UKN5_HCS_SBAD2_cell_viability: Viability Assessment in the University of Konstanz (UKN) Leist Lab Neurite Outgrowth Assay in human iPSC-derived immature Dorsal Root Ganglia Neurons (UKN5) (AID 2284056)
Procedure, shortened: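 iPSC-derived immature peripheral neurons (SBAD2) seeded on Matrigel with CHIR99021, SU5402 and DAPT, dosed 1 h later for 24 h. Viability from Hoechst H-33342 and calcein-AM live staining, high-content imaging; bidirectional fit versus DMSO.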

[5] = UKN5_HCS_SBAD2_neurite_outgrowth: University of Konstanz (UKN) Leist Lab Neurite Outgrowth Assay in human iPSC-derived immature Dorsal Root Ganglia Neurons (UKN5) (AID 2284070); conditions: actives raise or lower the signal
Procedure, shortened: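 SBAD2 iPSC-derived immature peripheral neurons on Matrigel, 100.000 cells/cm2, medium with CHIR99021 (1.5 uM), SU5402 (5 uM), DAPT (5 uM); compound added 1 h post-seeding for 24 h. Calcein-AM neurite area by high-content imaging; Hoechst H-33342 viability; bidirectional fit vs DMSO.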

[6] = CCTE_Shafer_MEA_dev_mutual_information_norm: CCTE's Neural Network Formation Assay for Mutual Information Normalization, Shafer Lab (AID 2284091)
Procedure, shortened: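 Rat cortical cultures, 48-well MEA, continuous exposure DIV 0–12 with full media/compound change DIV 5 and 9. Readout: inter-electrode mutual information, AxIS adaptive spike detection; AUC across DIV 5/7/9/12 recordings; DMSO baseline, negative fitting direction.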

[7] = CCTE_Shafer_MEA_dev_correlation_coefficient_mean: CCTE's Neural Network Formation Assay for Mean Correlation Coefficient, Shafer Lab (AID 2284093)
Procedure, shortened: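 Spontaneous activity recorded on days 5, 7, 9 and 12 post-plating; pairwise spike correlations are averaged across active electrodes and collapsed to an area-under-curve. Rat cortical cultures are dosed from plating through 12 days, with compound renewed at media changes.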

[8] = UKN2_HCS_IMR90_neural_migration: University of Konstanz (UKN) Leist Lab Neural Crest Cell Migration Assay in human induced IMR90 Pluripotent Stem Cells (UKN2) (AID 2284204); conditions: actives raise or lower the signal
Procedure, shortened: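 iPSC-derived IMR90 neural crest cells on PLO/laminin/fibronectin were seeded around silicone stoppers; after stopper removal, migration in N2-S medium with EGF and FGF ran 24 h before 24 h chemical exposure. Calcein-AM/Hoechst high-content imaging; bidirectional fit versus DMSO.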

[9] = UKN4_HCS_LUHMES_neurite_outgrowth: University of Konstanz (UKN) Leist Lab Neurite Outgrowth Assay in human LUHMES cells (UKN4) (AID 2284206); conditions: actives raise or lower the signal
Procedure, shortened: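 Human LUHMES neuronal precursors, differentiated 2 days then replated without cAMP and GDNF, exposed to compounds for 24 h. Neurite area imaged by high-content microscopy after calcein-AM live staining; Hoechst H-33342 for viability; bidirectional fit versus DMSO.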

[10] = CCTE_Mundy_HCI_Cortical_Synap_Neur_Matur_NeuriteSpotCountPerNeuriteLength: CCTE's Synaptogenesis and Neurite Maturation Assay in rat cortical cells for Neurite Spot Count per Neurite Length, Mundy Lab (AID 2284210)
Procedure, shortened: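 Rat primary cortical cultures, glia arrested with AraC at DIV 5, were dosed with media change at DIV 7 and fixed at DIV 12. Synaptophysin puncta per MAP2-labelled neurite length were quantified by high-content imaging versus DMSO.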

[11] = CCTE_Mundy_HCI_Cortical_NOG_NeuriteLength: CCTE's Neurite Outgrowth Assay in rat cortical cells for Neurite Length, Mundy Lab (AID 2284213)
Procedure, shortened: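 Neurite length was read by high-content imaging of βIII-tubulin-labelled neurites in rat primary cortical cultures. Activity was fitted relative to DMSO.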

[12] = CCTE_Mundy_HCI_Cortical_Synap_Neur_Matur_NeuriteLength: CCTE's Synaptogenesis and Neurite Maturation Assay in rat cortical cells for Neurite Length, Mundy Lab (AID 2284214)
Procedure, shortened: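 Rat primary cortical cultures, AraC added DIV 5, dosed DIV 7 through DIV 12 […]. Fixed, MAP2/synaptophysin immunostained with Hoechst; neurite length by high-content imaging, fitted in positive direction versus DMSO.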

[13] = CCTE_Mundy_HCI_Cortical_Synap_Neur_Matur_NeuriteSpotCountPerNeuron: CCTE's Synaptogenesis and Neurite Maturation Assay in rat cortical cells for Neurite Spot Count per Neuron Count, Mundy Lab (AID 2284215)
Procedure, shortened: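 Rat primary cortical cells received AraC at DIV 5, then chemicals with a media change at DIV 7, and were fixed at DIV 12. Synaptophysin puncta on MAP2-stained neurites per neuron were counted by high-content imaging, fitted relative to DMSO.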

[14] = CCTE_Mundy_HCI_Cortical_Synap_Neur_Matur_SynapseCount: CCTE's Synaptogenesis and Neurite Maturation Assay in rat cortical cells for Synapse Count, Mundy Lab (AID 2284218)
Procedure, shortened: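 Rat primary cortical cultures, AraC at DIV 5, chemical dosing DIV 7 to DIV 12 (288.33 h). Fixed cells stained for MAP2, synaptophysin and Hoechst; synapses per neuron counted by high-content imaging, loss of signal versus DMSO.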

[15] = CCTE_Mundy_HCI_Cortical_Synap_Neur_Matur_CellBodySpotCount: CCTE's Synaptogenesis and Neurite Maturation Assay in rat cortical cells for Cell Body Spot Count, Mundy Lab (AID 2284223)
Procedure, shortened: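 Rat primary cortical cultures received AraC at DIV 5 to arrest glia, were dosed with chemical at DIV 7 with media change, and were fixed at DIV 12 (288.33 h). Synaptophysin puncta on MAP2-positive cell bodies per neuron were counted by high-content imaging versus DMSO.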

[16] = UKN4_HCS_LUHMES_cell_viability: Viability Assessment in the University of Konstanz (UKN) Leist Lab Neurite Outgrowth Assay in human LUHMES cells (UKN4) (AID 2284232)
Procedure, shortened: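 LUHMES precursors differentiated 2 days, replated at 30000 cells/well without cAMP/GDNF, then compound-treated 24 h. Viability from Hoechst H-33342 and calcein-AM live staining (30 min) by high-content fluorescence imaging; bidirectional fit versus DMSO.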

[17] = UKN2_HCS_IMR90_cell_viability: Viability Assessment in the University of Konstanz (UKN) Leist Lab Neural Crest Cell Migration Assay in human induced IMR90 Pluripotent Stem Cells (UKN2) (AID 2284233);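 note: viability of neural crest cells differentiated from IMR90 iPSC measured by calcein-AM fluorescence imaging; cells exposed to compound for 24 h after a 24 h migration phase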
Procedure, shortened: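 iPSC-derived (IMR90) neural crest cells seeded around silicone stoppers on PLO/laminin/fibronectin; after 24 h migration in N2-S with EGF/FGF, chemical added for 24 h. Calcein-AM/Hoechst stained 30 min, high-content imaged; bidirectional fit versus DMSO.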

[18] = CCTE_Mundy_HCI_hNP1_Casp3_7: CCTE's Caspase-Glo 3/7 Assay in human neuroprogenitor cells for Apoptosis, Mundy Lab (AID 2284240)
Procedure, shortened: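 Neuroepithelial-lineage stem cells from WA09 embryonic cells were treated with chemicals after 40–44 h of culture. Twenty-four hours later, caspase-3/7 activation was detected luminescently after a 30 min room-temperature reagent step, with DMSO as baseline.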

Measured: outcome

COC(=O)[C@H]1[C@@H](OC(=O)c2ccccc2)C[C@@H]2CC[C@H]1N2C
inactive: all assays above
